# The whole screen tested about 360,000 compounds, of which about 8,200 (2.3%) were called active. What follows is part of a selection rich in actives, with near analogues and random picks from the rest. A number with no mark means an inactive call. Rule as the data show it: active = inhibition above about 27%; inactive = the rest.
# Target: Fructose-bisphosphate aldolase (Mycobacterium tuberculosis (strain ATCC 25618 / H37Rv)) (UniProt P9WQA3)
# Assay: Mtb FBA enzyme inhibitors, primary screen, biochemical, fluorescence, strain H37Rv (AID 588726);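 also: 0% = vehicle and 100% = reference inhibitor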
# Settings: purified M. tuberculosis FBA, fluorescence read-out, at 1 µM, active compounds read high
# Sequence of Fructose-bisphosphate aldolase (Mycobacterium tuberculosis (strain ATCC 25618 / H37Rv)) (P9WQA3 whole entry, looked up): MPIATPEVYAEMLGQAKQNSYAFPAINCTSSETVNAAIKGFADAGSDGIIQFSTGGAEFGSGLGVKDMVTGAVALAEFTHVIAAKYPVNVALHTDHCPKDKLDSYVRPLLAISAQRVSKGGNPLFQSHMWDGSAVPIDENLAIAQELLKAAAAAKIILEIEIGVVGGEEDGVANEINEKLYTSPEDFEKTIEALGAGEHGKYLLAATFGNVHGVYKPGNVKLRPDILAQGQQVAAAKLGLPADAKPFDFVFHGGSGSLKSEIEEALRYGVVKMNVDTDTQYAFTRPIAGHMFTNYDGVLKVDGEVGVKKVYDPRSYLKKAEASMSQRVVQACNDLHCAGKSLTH
row,SMILES,inhibition
1,CCOC(=O)Cc1ncccc1C(=O)Nc1ccc(OC)cc1,-0.27%
2,C=CCC(CC=C)(C(N)=O)c1ccccc1,-1.04%
3,CCOC(=O)c1c(C)[nH]c(C(=O)COc2ccc3c(c2)OCO3)c1C,6.18%
4,Fc1ccc(CSc2nnc(-c3cc4c(s3)-c3ccccc3CC4)o2)cc1,154% (active)
5,CC(C)OC(=O)c1ccc(COc2ccc3ccc(=O)oc3c2)o1,17.9%
6,CCc1ccc(C(=O)NC(=S)Nc2ccccc2N2CCOCC2)cc1,0.12%
7,CCOc1ccc(S(=O)(=O)NCCSc2ccccc2)cc1,1.75%
8,COc1ccc2[nH]c3ccc(OC)cc3c2c1,28.3% (active)
9,O=C(CSc1nnc(-c2ccccc2O)o1)NC1CCCCC1,0.67%
10,Cc1ccc(C2CC(c3cccc(NS(C)(=O)=O)c3)=NN2S(C)(=O)=O)cc1 (stereo not given),-2.56%
11,Cn1nnnc1-c1cc(Cl)cc(Cl)c1,-1.41%
12,COc1ccc(C(C(=O)NC2CCCC2)N(CCCO)C(=O)Cn2nnc(-c3ccc(C)o3)n2)cc1 (stereo not given),0.22%
13,COc1cccc(NC(=O)CN(C)C(=O)Cc2ccc(Cl)cc2Cl)c1,-2.96%
14,CCOC(=O)N1CCN(Cc2nc3cc(NC(=O)CC)ccc3n2CC)CC1,0.91%
15,CCCC(C(=O)NCc1ccco1)N(C(=O)CNS(=O)(=O)c1ccccc1)C1CCCC1 (stereo not given),0.18%
16,O=C1COc2ccc(NC(=O)N3CCN(c4ccc(F)cc4)CC3)cc2N1,1.24%
17,C=CCN1CN(S(=O)(=O)c2ccc(OC)cc2)c2nc3ccccc3nc21,6.64%
18,CC(C)(C)NS(=O)(=O)NC(=O)C1=C(N2CCCC2)COC1=O,-4.63%
19,C[C@@H]1C(c2ccc(F)cc2)=NN(c2ccc(Br)cc2)[C@H]1C(=O)N1CCOC1=O,20.3%
20,O=C1/C(=C/c2coc3ccc(O)cc3c2=O)SC(=S)N1c1ccccc1,-0.97%
21,Cc1nn(Cc2ccccc2)c(C)c1C(=O)NCCCN1CCCC1=O,-1.19%
22,O=C(CNC(=O)c1ccccc1Br)NCCSc1ccc(Br)cc1,2.75%
23,COc1ccc(CNC(=O)C[C@H]2C[C@H](C(=O)N3CCOCC3)[C@@]3(C)c4[nH]c5cc(CCC(=O)N(C)C)ccc5c4CCN3C2=O)cc1OC,-3.63%
24,CC(=O)N1CC(=O)N(CC(=O)Nc2ccc(Br)cc2)C1=S,-0.11%
25,CN(C)c1cc(-c2ccc(F)cc2)oc(=O)c1Cl,-2.58%
